Target: T1, Aspartate--tRNA(Asp/Asn) ligase (Mycobacterium tuberculosis (strain ATCC 25618 / H37Rv)) (UniProt P9WFW3)
T1 sequence (whole entry): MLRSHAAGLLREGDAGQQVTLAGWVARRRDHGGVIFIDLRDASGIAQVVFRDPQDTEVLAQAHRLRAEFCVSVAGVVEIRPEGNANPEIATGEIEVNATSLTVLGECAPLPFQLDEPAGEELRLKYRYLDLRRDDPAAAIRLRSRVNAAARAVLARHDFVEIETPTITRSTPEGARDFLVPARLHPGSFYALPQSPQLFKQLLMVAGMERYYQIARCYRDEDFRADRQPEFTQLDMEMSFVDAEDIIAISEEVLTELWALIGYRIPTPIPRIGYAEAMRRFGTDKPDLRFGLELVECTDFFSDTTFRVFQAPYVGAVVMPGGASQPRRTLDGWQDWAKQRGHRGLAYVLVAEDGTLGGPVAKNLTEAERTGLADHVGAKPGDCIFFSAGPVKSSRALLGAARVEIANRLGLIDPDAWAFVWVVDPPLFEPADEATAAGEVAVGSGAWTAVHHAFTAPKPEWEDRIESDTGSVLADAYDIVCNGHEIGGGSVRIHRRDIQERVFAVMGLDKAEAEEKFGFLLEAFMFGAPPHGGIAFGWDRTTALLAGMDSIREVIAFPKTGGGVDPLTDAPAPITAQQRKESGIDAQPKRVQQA
Test: Assay for Asp RNA synthetase-1 from Mycobacterium tuberculosis
Type: functional
Design: scale not given: in the data most compounds retested in dose-response had high values
Conditions: 30 µM

Going from `CCN(Cc1ccco1)C(=O)c1cc(OC)c2c(c1)OCCO2` to `COc1ccc(CNC(=O)N2CCC(Cc3cnn(C)c3)C2)cc1C` (stereo not given), the Percent Effect falls from 3.71% to -2.9%.

First: COc1ccc(CNC(C)c2ccc3[nH]c(=O)[nH]c3c2)cc1 (stereo not given)
Second: COc1ccc(C(=O)N2CCC(Nc3ccc(C)nn3)CC2)c(F)c1
The Percent Effect of the first is lower: 2.66% for the first, 4.79% for the second.

First: O=C(c1ccsc1)N1C[C@@H]2C[C@@H](c3nnc(C4CC4)o3)O[C@@H]2C1
Second: COc1nn(C)cc1C(=O)N1CCC(c2nnc(C3CC3)o2)CC1
The Percent Effect of the first is higher: 6.08% for the first, -1.47% for the second.

First: Cc1cn2c(n1)CCC(NC(=O)c1ccc(CS(C)(=O)=O)cc1)C2 (stereo not given)
Second: CS(=O)(=O)c1ccc(C(O)CN2CCC(c3ccn[nH]3)CC2)cc1 (stereo not given)
The Percent Effect of the first is higher: -0.233% for the first, -7.22% for the second.

First: O=C1CC(c2ccncc2)C2(CCN(C(=O)c3ccc[nH]3)CC2)N1 (stereo not given)
Second: O=C(NCCN1CCOCC1)c1n[nH]c(=O)c2ccccc12
The Percent Effect of the first is higher: -0.81% for the first, -2% for the second.

Going from `CC(C)c1nnc2n1CCN(Cc1csc(CC(=O)N(C)C)n1)C2` to `Cc1cc(C)n(CC2CCCN2C(=O)c2ccc3[nH]nnc3c2)n1` (stereo not given), the Percent Effect rises from -7.04% to 3.71%.

First: O=C(Cn1cccnc1=O)NC(Cc1ccsc1)c1ccccn1 (stereo not given)
Second: Cn1cc2c(n1)C(COCC1CC1)CN(Cc1ccccn1)C2 (stereo not given)
The Percent Effect of the first is lower: -3.14% for the first, -2.25% for the second.

First: Cc1nc(C)n(C2CCCN(C(=O)Cc3cccnc3)C2)n1 (stereo not given)
Second: Cc1nccn1C1CCCN(C(=O)c2ccc3c(c2)nnn3C)C1 (stereo not given)
The Percent Effect of the first is lower: -4.24% for the first, -1.94% for the second.

Going from `CNC1CCCN(Cc2noc(C3CC3)n2)C1` (stereo not given) to `COc1cccc(-c2noc(C3CCN(Cc4cn(C)nc4C)C3)n2)c1` (stereo not given), the Percent Effect falls from -0.881% to -1.93%.

Going from `COc1cccc(S(=O)(=O)NC2CNC(=O)C2)c1` (stereo not given) to `c1cnc(NCc2noc3c2CN(C2CCOCC2)CC3)nc1`, the Percent Effect rises from -3.48% to 2.79%.

Source: ChEMBL document CHEMBL3988442, “University of Dundee, Small-Polar-MMV Screening Library” (2021)
